An excerpt weighted towards active compounds, which were near 3.1% of everything screened.
OvCa metastasis: Primary qHTS assay for Inhibitors of ovarian cancer metastasis using an organotypic tumor microenvironment (TME) model. Potency, µM (highest dose often 45.8 µM), actives largely listed as inhibitors. SKOV3ip1-GFP adhesion/invasion on 3D omental model, fluorescence. actives 0.1% (n = 46,000); note: nearly all actives have a fitted effect of over 65% in size
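A 3D layer of primary human omental fibroblasts, mesothelial cells, fibronectin and collagen I, grown 48 hr, received SKOV3ip1-GFP cells in serum-free medium plus compounds at 0.36-46 umol/L. After 2 hr RT and 16 hr 37 C, fixed adherent GFP cells were counted; normalized to DMSO and tomatine.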
mTORC1 inh: Acumen qHTS Assay for Inhibitors of the mTORC1 Signaling Pathway in MEF (Tsc2-/-, p53-/-) Cells: Sytravon. Tsc2-/- p53-/- MEF, phospho-rpS6 immunofluorescence/PI, 24 h. AID 493208, 2011. actives 0.78% (n = 44,000). Potency, µM (series often up to 38.3 µM), hits mostly inhibitors; note: nearly all actives have a fitted effect of over 50% in size
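Tsc2-/-, p53-/- mouse embryonic fibroblasts (empty-vector line) exposed to compound 24 hrs at 37 C, fixed, immunostained for phospho-rpS6 and counterstained with propidium iodide. Acumen laser scanning gives % positive cells from Alexa 488/PI ratio, thresholded using 7.5 nM rapamycin; PI count gives viability.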
p53null 39C kill: qHTS Screen for Compounds that Selectively Target Cancer Cells with p53 Mutations: Cytotoxicity of p53 Null Cells at the Nonpermissive Temperature; H1299 p53-null (neo) cells, 39C, ATPlite viability, 24 h; Potency, µM (top dose mostly 46.1 µM), actives largely listed as cytotoxic; actives 0.97% (n = 55,000); note: nearly all actives have a fitted effect of over 50% in size
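Following overnight plating at 37C (600 cells/well), H1299-neo or H1299-p53A138V cells are dosed up to 46 uM. Incubation lasts 24 hr at 39C before ATP detection.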
p53null 32C tox: qHTS Screen for Compounds that Selectively Target Cancer Cells with p53 Mutations: Cytotoxicity of p53 Null Cells at the Permissive Temperature; H1299-neo p53 null cells, ATP luminescence, 24 h, 32C; Potency, µM (top dose mostly 46.1 µM), most hits filed as cytotoxic; actives 0.62% (n = 55,000); note: nearly all actives have a fitted effect of over 55% in size
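AC50 values derive from Hill modelling of qHTS concentration-response data (up to 46 uM) in H1299-neo cells. Cells were treated 24 h at 32C following overnight attachment at 37C; viability was read as cellular ATP.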
PMP22 txn: Cell-based coincidence reporter assay to measure PMP22 gene transcription in S16 Pmp22-F2sN cells - Primary screen; S16 Pmp22-F2sN Schwann cells, FLuc/NLuc coincidence luminescence, 24 h; Potency, µM (titrated, usually from 57.5 µM), most hits filed as inhibitors; actives 2% (n = 43,000); AID 1508649, 2021; active = clear falling dose curves in both reporters; inconclusive = both reporters move, but less clearly or upward; inactive = either reporter flat; the % is the NLuc reporter signal
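S16(c9) Schwann cells with FLuc/NLuc coincidence reporter in the Pmp22 3' UTR; compounds pin-transferred, 24 h at 37C. Dual-luciferase read: FLuc first, then NLuc after Stop&Glo, each 10 min at room temperature.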
S16 F2sN tox: Cell viability qHTS assay in S16 Pmp22-F2sN cells. S16 Pmp22-F2sN Schwann cells viability, CellTiter-Glo, 24 h. Potency, µM (top dose mostly 57.5 µM), actives largely listed as cytotoxic. actives 0.48% (n = 43,000). AID 1508642, 2021; note: nearly all actives have a fitted effect of over 65% in size
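Used to flag compounds lowering reporter output through toxicity, this quantitative HTS measures ATP-based CellTiter-Glo luminescence in S16 Pmp22-F2sN Schwann cells after 24 h compound exposure at 37C.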
A number is an active result; n = inactive; u = inconclusive; x = not tested or not shown; [ ] = dose if it differs, or a comment. Unless noted, calls come from the whole dose curve; as a rule, active = well fitted curve in the direction sought with a large enough effect; inconclusive = small, poorly fitted or top-dose-only effect, or another doubt; inactive = no such curve, though single readings can be large; an effect the other way counts as inactive or inconclusive.

SMILES | OvCa metastasis | mTORC1 inh | p53null 39C kill | p53null 32C tox | PMP22 txn | S16 F2sN tox
CCc1ccccc1NS(=O)(=O)c1ccc2oc(=O)c3ncn(C)c3c2c1 | n | n | n | n | x | x
CN(c1ccccc1)C(CNS(=O)(=O)c1ccccc1)c1ccccc1 (stereo unspecified) | n | n | u | n | u | n
Cc1nc(NC(=O)N2CCC[C@@H]2C(N)=O)sc1-c1csc(C(C)(C)C)n1 | n | x | x | x | x | x
Cc1cccc(NC(=O)CSc2nc(-c3cccs3)cc(C(F)(F)F)c2C#N)c1 | n | n | u | n | 15µM | u
COc1ccc(S(=O)(=O)Nc2cccc(-c3ccc(N4CCCCC4)nn3)c2)cc1F | n | n | 20µM | 13µM | x | x
Cc1nc2c([nH]1)CCN(C(=O)c1ccc(NC(=O)c3ccccc3-c3ccccc3)cc1)c1ccccc1-2 | n | x | x | x | x | x
Cc1cc(N2CCCCC2)nc2ccc(NC(=O)/C=C/c3ccccc3OC(C)C)cc12 | n | 16µM | n | n | n | n
Cc1ccc(O)c(NC(=O)c2noc3c2CCCC3)c1 | n | n | 10µM | u | x | x
CCN1C(=O)C(O)(c2c[nH]c3ccccc23)c2cc(Br)ccc21 (stereo unspecified) | n | n | n | n | u | n
CN(C)c1nc(Cc2ccc(NC(=O)c3ccc(C(F)(F)F)cc3)cc2)nc(N(C)C)c1CC(=O)O | n | x | x | x | x | x
N#CCNC(=O)c1ccc(-c2ccnc(Nc3ccc(N4CCOCC4)cc3)n2)cc1 | n | x | x | x | x | x
CCCCOc1ccc(Cn2c(=O)oc3ccc(C)cc32)cc1 | n | n | n | n | n | n
COc1cc(CN2CCc3nc(N4CCN(c5ccccn5)CC4)ncc3C2)cc(OC)c1OC | n | n | n | n | 8.9µM | 11µM
Cc1ccc(NS(=O)(=O)c2cc(-c3cnc(C4CC4)o3)ccc2C)cc1Cl | n | u | u | n | u | 14µM
O=C(Nc1ccc2nc(-c3ccco3)[nH]c2c1)c1cccs1 | x | x | 10µM | 7.08µM | x | x
CCN(C(=O)C1CCN(S(=O)(=O)c2cc(Br)cc3c2N(C(C)=O)CC3)CC1)c1cccc(C)c1 | n | n | n | n | 8.9µM | u
CCCNC(=O)c1ccc(-n2c(-c3ccccc3)cc3c2CCC(C)C3)cc1 (stereo unspecified) | n | u | n | n | u | n
Cc1cc(C)cc(NC(=O)c2cccc3c2C(=O)N(C2CCCCC2)C3)c1 | n | n | n | n | n | n
CCN(CC)CCCNC(=O)c1nn(-c2ccc(C)cc2)c(=O)c2c1c1ccccc1n2C | n | u | n | n | u | u
CCOc1ccccc1NC(=O)CSc1nnc2[nH]c(=O)cc(-c3ccccc3)n12 | n | n | n | u | n | n
COc1ccc(CCNC(=O)CCCn2c(=O)c3ccccc3n(CC(=O)Nc3cc(Cl)ccc3C)c2=O)cc1OC | n | u | 13µM | u | u | n
COc1cc(Cl)c(C)cc1NC(=O)c1cc2ccc3cccnc3c2[nH]1 | n | n | n | 20µM | u | n
Nc1nc(=O)n([C@H]2C[C@H](O)[C@@H](CO)O2)cc1F | n | x | x | x | x | x
CN(C)c1nc(Cc2ccc(NC(=O)c3ccc4ccccc4c3)cc2)nc(Cl)c1CC(=O)O | n | x | x | x | x | x
CC[C@H](Nc1ncnc2nc[nH]c12)c1nc2cccc(F)c2c(=O)n1-c1ccccc1 | n | x | x | x | x | x
SMILES | OvCa metastasis | mTORC1 inh | p53null 39C kill | p53null 32C tox | PMP22 txn | S16 F2sN tox
COc1ccc2c(c1)Cc1sc(NC(=O)c3cccc(Cl)c3)nc1-2 | n | n | n | 16µM | n | u
CC(=O)Nc1ccc(S(=O)(=O)Nc2cccc(-c3ccc(N4CCC(C)CC4)nn3)c2)cc1 | n | n | 3.2µM | 4µM | x | x
CCCCNC(=O)CSc1c2c(nc3ccc(Cl)cc13)CCCC2 | n | u | n | n | u | 39.8µM
COCCCNC(=O)c1oc2c(c1C)-c1nn(Cc3cccc(Cl)c3)cc1CC2 | n | n | 17.8µM | n | u | u
CCCCNC(=O)c1ccc2c(c1)N=C(CC)c1ccccc1S2 | n | u | u | n | 12.4µM | u
O=C(Nc1nc2c(s1)CCCC2)c1ccc2ncsc2c1 | x | x | 11.2µM | 12.6µM | x | x
CC(=O)c1ccc(NS(=O)(=O)c2cc(-c3cnc(C4CC4)o3)ccc2C)cc1 | n | n | n | n | u | u
Cc1csc(NC(=O)c2sc3nc4c(c(C(F)(F)F)c3c2N)CCC4)n1 | n | x | x | x | x | x
FC(F)(F)c1cccc(N2CCN(c3ncnc4c3nc3n4CCCC3)CC2)c1 | n | n | n | n | 13µM | u
Cc1ccc(S(=O)(=O)Cc2ccc(C(=O)N3CCN(c4cccc(Cl)c4)CC3)o2)cc1 | n | u | u | n | 15µM | n
CCOc1ccc(C2CC(=O)c3c([nH]c(C(=O)OCCOc4ccccc4)c3C)C2)cc1 (stereo unspecified) | n | n | u | n | u | 28µM
Cc1nn(-c2ccccc2)c2sc(C(=O)Nc3cccc(O)c3)cc12 | n | n | 25µM | n | u | u
N#CC(c1ccnc(NCCc2cccnc2)n1)c1nc2ccccc2s1 (stereo unspecified) | n | x | x | x | x | x
CCC1=C[C@@H]2CN(C1)Cc1c([nH]c3ccccc13)[C@@](C(=O)OC)(c1cc3c(cc1OC)N(C)[C@@H]1[C@@](O)(C(=O)OC)[C@H](OC(C)=O)[C@]4(CC)C=CCN5CC[C@]31[C@@H]54)C2 | n | x | x | x | x | x
CCN(CC)c1ccc(NS(=O)(=O)c2ccc(-c3cnc(C4CC4)o3)cc2)c(C)c1 | n | n | n | u | u | 1.8µM
CC1=C[C@@H]2[C@@H]([C@@H](O)C[C@@]3(C)[C@H]2C[C@@H](C)[C@]3(O)C(=O)CO)[C@@]2(C)Cc3cnn(-c4ccccc4)c3C=C12 | n | x | x | x | x | x
C[C@H](CCC(=O)O)[C@H]1CC[C@H]2[C@H]3[C@@H](CC[C@]12C)[C@@]1(C)CC[C@@H](O)C[C@H]1C[C@@H]3O | n | x | x | x | x | x
